Screening data deposited in PubChem BioAssay by National Center for Advancing Translational Sciences (NCATS).
L3MBTL1 inh: L3MBTL1 (human) inhibition; Q9Y468; AlphaScreen L3MBTL1–H3K9me1 peptide binding; Potency, µM (titrated, usually from 57.1 µM), inactives show at the top dose activity, negative = inhibition, actives largely listed as inhibitors; actives 0.66% (n = 230,000); further: on the % scale 0 is the no-effect control and ±100 the full control effect; nearly all actives have a fitted effect of over 60% in size
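First, the protein-peptide complex forms for 30 min at room temperature (L3MBTL1 50 nM, biotinylated H3K9me1 peptide 75 nM). Next, compounds are pin-transferred and incubated 30 min. Finally, AlphaScreen beads are added and read after 30 min.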
JMJD2A Tudor: inhibitors of human JMJD2A Tudor domain; AID 504339; O75164; AlphaScreen JMJD2A-Tudor / H3K4me3 peptide binding; actives 4.4% (n = 390,000); Potency, µM (highest dose often 114 µM), without a hit: top-dose activity change, negative = inhibition, usual class: inhibitors; further: on the % scale 0 is the no-effect control and ±100 the full control effect; nearly all actives have a fitted effect of over 50% in size
HP1b binding inh: HP1-beta chromodomain-methylated histone interaction inhibition; P83916; AlphaScreen HP1-beta / biotin-H3K9me3 peptide binding; Potency, µM (series often up to 114 µM), for the others: top-dose activity change, negative = inhibition, actives largely listed as inhibitors; actives 0.56% (n = 390,000); further: nearly all actives have a fitted effect of over 70% in size
Target sequence (P83916 whole entry, looked up): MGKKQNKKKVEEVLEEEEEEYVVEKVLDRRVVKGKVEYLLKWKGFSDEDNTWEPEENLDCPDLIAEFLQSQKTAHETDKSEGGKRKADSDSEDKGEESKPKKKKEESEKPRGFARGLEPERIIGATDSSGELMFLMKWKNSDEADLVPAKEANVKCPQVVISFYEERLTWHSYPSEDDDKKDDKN
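HP1-beta protein (50 nM final) preincubated 30 min at room temperature with biotinylated H3(1-18)K9me3 peptide (50 nM) in PBS pH 7.4, 0.01% Tween-20, then compound added for 30 min. AlphaScreen streptavidin donor/nickel chelate acceptor beads (10 ug/mL final), 30 min dark, luminescence read.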
G9a block: blocks human histone lysine methyltransferase G9a; Potency, µM (doses to about 102 µM), without a hit: at the top dose activity, negative = inhibition, usual class: inhibitors; AID 504332; G9a H3K9 monomethylation, AlphaScreen, 2 h; actives 8.8% (n = 350,000); further: on the % scale 0 is the no-effect control and ±100 the full control effect; nearly all actives have a fitted effect of over 75% in size
Target sequence (Q96KQ7 913-1193 limits assumed): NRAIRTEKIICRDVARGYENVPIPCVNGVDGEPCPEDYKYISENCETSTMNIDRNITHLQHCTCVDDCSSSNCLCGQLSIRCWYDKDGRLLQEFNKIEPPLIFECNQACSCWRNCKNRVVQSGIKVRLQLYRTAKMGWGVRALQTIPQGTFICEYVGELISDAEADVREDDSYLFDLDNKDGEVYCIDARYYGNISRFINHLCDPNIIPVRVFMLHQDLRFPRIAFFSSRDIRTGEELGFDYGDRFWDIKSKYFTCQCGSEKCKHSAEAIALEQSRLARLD
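Signal arises when biotinylated H3K9 peptide, once monomethylated, bridges streptavidin donor and antibody-captured acceptor beads. Enzyme at 20 nM was preincubated 15 min with test compounds; peptide 500 nM and SAM 20 uM then reacted for 2 h.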
BAZ2B block: blocks human BAZ2B; AlphaScreen BAZ2B-H3K14Ac peptide displacement; Potency, µM (top dose mostly 114 µM), for inactives: at the top dose activity change, negative = inhibition, most hits filed as inhibitors; Q9UIF8; actives 4.4% (n = 360,000); further: on the % scale 0 is the no-effect control and ±100 the full control effect; nearly all actives have a fitted effect of over 60% in size
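Complex of BAZ2B and biotin-H3K14Ac (50 nM apiece) forms over 30 min at RT, then faces library compounds up to 110 uM for another 30 min; AlphaScreen beads added, 20 min dark incubation, luminescence read.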
Sfp inh: inhibitors of Bacillus subtilis Sfp phosphopantetheinyl transferase; AID 1490; Potency, µM, for the others: largest response in the series, negative = inhibition, hits mostly inhibitors; Biochemical Sfp PPTase activity, qHTS; actives 3.5% (n = 310,000);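 further: the enzyme is Sfp with the accession as filed and its product quenches rhodamine fluorescence; 0% = enzyme reaction without inhibitor and -100% = no enzyme wells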
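Fluorescence-quenching assay with 15 nM Sfp, 5 uM rhodamine-CoA and 12.5 uM BHQ-2-labelled ybbR peptide in pH 7.6 Hepes/MgCl2 buffer. Enzyme was pre-incubated with compound for 15 min at room temperature. Rate was taken from the 30-min fluorescence change (525/598 nm).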
* marks the source's active call; other numbers are inactive results; ? = inconclusive; nt = no result shown; [ ] = dose if it differs, or a comment. Compounds with a hit are over-represented: about 12% of the library has one in this group of screens. The call rests on the fitted dose curve; in most records, active means well fitted curve in the direction sought with a large enough effect; inconclusive means small, poorly fitted or top-dose-only effect, or another doubt; inactive means no such curve, though single readings can be large; an effect the other way counts as inactive or inconclusive. Potency means the concentration at half of the fitted maximal effect.

SMILES | L3MBTL1 inh | JMJD2A Tudor | HP1b binding inh | G9a block | BAZ2B block | Sfp inh
CCC(=O)Nc1nc(C)c(-c2csc(Nc3ccccn3)n2)s1 | -13% | ? | -16% | 40µM* | 40µM* | ?
Cc1cc(C)c(-c2n[nH]c3c2C(c2ccccc2F)N(Cc2ccco2)C3=O)c(O)c1 (configuration not stated) | nt | -31% | 19% | 28%[59 µM] | ? | nt
COc1ccc(CN(C)Cc2c(O)ccc3ccccc23)cc1 | nt | 0% | 54% | 18µM* | -2% | -3%
COc1cccc(CN2CCc3nc(Nc4ccc5c(c4)OCCO5)ncc3C2)c1OC | nt | 56µM* | ? | ? | 35µM* | nt
O=C(O)c1cc([N+](=O)[O-])cc([N+](=O)[O-])c1N1CCN(c2cccc(C(F)(F)F)c2)CC1 | nt | -36% | -16% | 56µM* | -36% | -7%
Cc1coc2c1c(C)cc1oc(=O)c(CC(=O)N[C@@H](CC(C)C)C(=O)O)c(C)c12 | nt | -29% | 18% | 50µM* | 2% | 2%
Cc1ccc(CN=c2c([N+](=O)[O-])nn(-c3cccc(C)c3)n2O)cc1 | nt | 35µM* | ? | -3% | ? | 11%
Cc1c(N(C)S(=O)(=O)c2cccc(C(=O)NC(C)C)c2)c(=O)n(-c2ccccc2)n1C | nt | -23% | 6% | 32µM* | -2% | 79µM*
O=C1[C@H](Cc2ccccc2)NCC=CC[C@H](c2ccco2)N1Cc1ccccc1 | nt | ? | 7% | nt | nt | nt
CCC(C)Sc1c(C(C)C)cnc2c1c(=O)n(C)c(=O)n2C (configuration not stated) | nt | -3% | 16%[57 µM] | ? | 10% | nt
CCOC(=O)C1=C(C)NC(SCC(=O)OC)=C(C#N)C1c1ccc(C(=O)OC)cc1 (configuration not stated) | 20% | -11% | 42% | ? | -16% | 56µM*
O=C(CSc1cn[nH]n1)Nc1ccc(O)c(C(=O)O)c1 | nt | -19% | 25% | 13µM* | -14% | -5%
N#CC1=C(N)SC(N)=C(C#N)C1c1cccc(Oc2ccccc2)c1 | -5% | ? | 3% | ? | -17% | 28µM*
Nc1nc2c(c(=O)[nH]1)C(c1cccc3ccccc13)C1=C(N2)c2ccccc2C1=O (configuration not stated) | nt | ? | -34% | 35µM* | -10% | 56µM*
Cc1nn(C)cc1-c1n[nH]c(=S)n1-c1ccc(F)cc1 | 4% | 5.6µM* | 16% | 10µM* | -20% | -8%
CCCCCCNCc1c(F)cccc1Cl | 7% | 3% | 44% | 2%[59 µM] | 7% | -7%
COc1cc(NS(=O)(=O)c2ccc3c(c2)CCCN3C(C)=O)cc(OC)c1OC | nt | -5% | 22% | 9%[59 µM] | 0% | nt
Cc1ccc(-n2c(C)cc(=O)cc2C)c(C)c1 | 0% | -6% | 37% | 3%[59 µM] | -7% | -8%
Cc1cc(Br)cc2c1N(Cc1ccccc1OC(C)C)C(=O)C2=O | nt | 18µM* | ? | 8.9µM* | 6.3µM* | nt
Cc1ccc2c(C)c(C)c(=O)n(C)c2c1 | nt | -11% | 23% | nt | nt | nt
O=C(CN1CCCCCC1)N/N=C/c1cccc(Cl)c1 | 5% | 79µM* | 4% | ? | 50µM* | -15%
COc1ccc(C2C(C(=O)c3ccc(C)o3)=C(O)C(=O)N2CC2CCCO2)cc1OC (configuration not stated) | nt | 0% | 12% | nt | ? | -7%
CCn1c(=O)c2c(n3c(=S)[nH]nc13)-c1ccccc1CC21CCCCC1 | nt | 18µM* | -14% | 1.6µM* | -34% | 18µM*
COC(=O)c1c(SC)nc2ccccc2c1OCc1ccc(C)cc1C | nt | 126% | 123% | 73%[59 µM] | 145% | nt
CCOC(=O)OCC1OC(c2ccc(C(C)=O)cc2)C=CC1OC(=O)OCC (configuration not stated) | nt | nt | nt | nt | nt | 14%
SMILES | L3MBTL1 inh | JMJD2A Tudor | HP1b binding inh | G9a block | BAZ2B block | Sfp inh
C#CCOCCOCCOCCNc1nc(N2CCN(C(=O)CCCCCCCCCCNC(=O)Cn3cc(C[C@@H](C)O)nn3)CC2)nc(N2CCN(C(=O)CCCCCCCCCCNC(=O)[C@H](CCCCN)n3cc(CCCC(=O)O)nn3)CC2)n1 | -13% | ? | 7% | -24%[2.33 µM] | -35% | nt
COc1ccccc1N1C(=O)c2cccc3c(C(=O)O)ccc(c23)C1=O | nt | 79µM* | -8% | -11% | -5% | -2%
COc1ccc(S(=O)(=O)N(CC(=O)NCCc2ccccc2)c2ccc(Cl)cc2)cc1 | nt | -21% | -8% | 16µM* | -3% | nt
CC(C)CN(C(=O)c1cccc([N+](=O)[O-])c1)c1c(N)n(CC(C)C)c(=O)[nH]c1=O | nt | 6% | 37% | 50µM* | 23% | 21%
Cc1nn2c(C)c(C(=O)N3CCN(c4ccccc4)CC3)cnc2c1-c1ccccc1 | nt | -25% | 23% | 5%[59 µM] | ? | nt
Cc1ccc(OCCn2c(CNc3cccc(C)c3)nc3ccccc32)cc1 | nt | ? | -9% | -45%[59 µM] | ? | nt
COc1cc(CNn2c(C)n[nH]c2=S)cc(Cl)c1OCC(=O)NC(C)(C)C | 7% | 56µM* | 52% | nt | -7% | -7%
COc1ccccc1N1CCN(c2ccc(N3C(=O)CCC3=O)cc2[N+](=O)[O-])CC1 | nt | -10% | 19% | ? | -26% | 9%
CCc1c(C)sc(NC(=O)Cn2nc(C(F)(F)F)c3c2CCCC3)c1C#N | -3% | 4% | -10% | 14µM* | 10% | 40µM*
COc1cc(C(C)=O)ccc1OCCN1CCC(Cc2ccccc2)CC1 | 0%[11.4 µM] | 1.6µM* | 45µM* | ? | 32µM* | -25%
CCOc1ccc(C(=O)c2ccc(OCC)c(N)c2)cc1N | -5% | ? | -12% | -11% | -29% | 5%
CCOC(=O)C(=NC(C)CC)NNc1cccc(C(F)(F)F)c1 (configuration not stated) | -16% | -31% | 9% | ? | ? | 7%
CC1CC(C)CN(CCCn2c(=S)[nH]c3ccccc3c2=O)C1 (configuration not stated) | nt | -15% | 50% | 79µM* | 1% | 4%
CC(C)(C)NC(=O)C(c1ccncc1)N(Cc1cccs1)C(=O)c1csnn1 (configuration not stated) | nt | -1% | 19% | 1%[12.7 µM] | -12% | -9%
